Among all 5,500 compounds or so, about 2,000 (36%) were called active. Inconclusive results (about 18%) are left out. Cut-off read from the data, not from the text of the source: active = normalized growth mostly below about 0.91 (no sharp cut-off); inconclusive = no clear call, values can overlap the other calls; inactive = mostly above about 0.92. This is one part of the list.
Assay: chemical genetic growth profiling, strain panel (AID 1159580);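 note: tested at 20 µM; growth read once vehicle control cultures reached saturation at 30 °C; 1 = growth at the plate median or of vehicle wells; lower values mean less growth of the strain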
Conditions: S. cerevisiae deletion strains, growth OD

Measured: normalized growth

O=C(O)[C@@H](S)[C@@H](S)C(=O)O
inactive: locus YAL030W, strain snc1, hits give low values 0.975 | locus YBL061C, strain skt5, hits give low values 0.967 | locus YBR023C, strain chs3, hits give low values 0.962 | locus YBR171W, strain sec66, hits give low values 0.976 | locus YCL011C, strain gbp2, hits give low values 0.921 | locus YCL016C, strain dcc1, hits give low values 0.945 | locus YCL061C, strain MRC1, hits give low values 0.936 | locus YCL069W, strain vba3, hits give low values 0.953 | locus YCR088W, strain abp1, hits give low values 0.971 | locus YDL005C, strain med2, hits give low values 1 | locus YDL040C, strain nat1, hits give low values 0.971 | locus YDR001C, strain nth1, hits give low values 0.971 | locus YDR159W, strain sac3, hits give low values 0.91 | locus YDR195W, strain ref2 1.01 | locus YDR297W, strain sur2, hits give low values 0.975 | locus YDR334W, strain swr1, hits give low values 0.958 | locus YEL003W, strain gim4, hits give low values 0.962 | locus YEL037C, strain rad23, hits give low values 0.953 | locus YEL061C, strain CIN8 (second series), hits give low values 0.977 | locus YER015W, strain faa2, hits give low values 0.958 | locus YER016W, strain bim1, hits give low values 0.952 | locus YER111C, strain swi4, hits give low values 0.965 | locus YGL167C, strain pmr1, hits give low values 0.976 | locus YGL227W, strain vid30, hits give low values 0.978 | locus YHR142W, strain chs7, hits give low values 0.937 | locus YJL092W, strain hpr5, hits give low values 0.932 | locus YJL095W, strain BCK1 (second series), hits give low values 0.973 | locus YJL115W, strain asf1, hits give low values 0.969 | locus YJL129C, strain trk1, hits give low values 0.982 | locus YJL154C, strain vps35, hits give low values 0.979 | locus YJL164C, strain tpk1, hits give low values 0.966 | locus YJL187C, strain SWE1, hits give low values 0.979 | locus YKL160W, strain elf1, hits give low values 0.974 | locus YKR026C, strain gcn3, hits give low values 0.978 | locus YKR091W, strain srl3, hits give low values 0.977 | locus YLL026W, hits give low values 0.932 | locus YLL041C, strain sdh2, hits give low values 0.978 | locus YLR027C, strain aat2, hits give low values 0.938 | locus YLR221C, strain rsa3, hits give low values 0.919 | locus YLR258W, strain gsy2, hits give low values 0.93 | locus YLR262C, strain YPT6 (second series), hits give low values 0.898 | locus YLR342W, strain FKS1, hits give low values 0.964 | locus YLR384C, strain iki3, hits give low values 0.979 | locus YML120C, strain ndi1, hits give low values 0.987 | locus YMR125W, strain sto1, hits give low values 0.951 | locus YMR129W, hits give low values 0.963 | locus YMR231W, strain pep5, hits give low values 0.982 | locus YNL209W, strain ssb2, hits give low values 0.974 | locus YNL248C, strain rpa49, hits give low values 0.926 | locus YNL322C, strain KRE1 (second series), hits give low values 0.97 | locus YNR049C, strain mso1, hits give low values 0.941 | locus YOR001W, strain rrp6, hits give low values 0.992 | locus YOR070C, strain gyp1, hits give low values 0.961 | locus YOR080W, strain dia2, hits give low values 0.968 | locus YOR083W, strain WHI5, hits give low values 0.924 | locus YOR265W, strain rbl2, hits give low values 0.976 | locus YPL078C, strain atp4, hits give low values 0.96 | locus YPL106C, strain sse1, hits give low values 0.931 | locus YPL240C, strain hsp82, hits give low values 0.987
active: locus YAL021C, strain ccr4, hits give low values 0.545 | locus YAL026C, strain drs2, hits give low values 0.836 | locus YBR009C, strain hhf1, hits give low values 0.875 | locus YBR231C, strain swc5, hits give low values 0.887 | locus YBR279W, strain paf1, hits give low values 0.922 | locus YDR069C, strain doa4, hits give low values 0.681 | locus YDR137W, strain rgp1, hits give low values 0.73 | locus YDR335W, strain msn5, hits give low values 0.911 | locus YDR392W, strain spt3, hits give low values 0.532 | locus YER155C, strain BEM2 (second series), hits give low values 0.662 | locus YFR010W, strain ubp6, hits give low values 0.828 | locus YGL173C, strain kem1, hits give low values 0.892 | locus YGL240W, strain doc1, hits give low values 0.886 | locus YGL253W, strain hxk2, hits give low values 0.678 | locus YHR013C, strain ard1, hits give low values 0.533 | locus YHR027C, strain rpn1, hits give low values 0.885 | locus YHR030C, strain SLT2, hits give low values 0.337 | locus YHR079C, strain IRE1, hits give low values 0.426 | locus YJL095W, strain BCK1, hits give low values 0.413 | locus YJL166W, strain qcr8, hits give low values 0.859 | locus YJR066W, strain TOR1, hits give low values 0.417 | locus YLL001W, strain dnm1, hits give low values 0.888 | locus YLR113W, strain HOG1, hits give low values 0.443 | locus YLR320W, strain mms22, hits give low values 0.798 | locus YLR357W, strain rsc2, hits give low values 0.798 | locus YLR370C, strain arc18, hits give low values 0.81 | locus YMR058W, strain fet3, hits give low values 0.832 | locus YMR205C, strain PFK2, hits give low values 0.808 | locus YNL071W, strain lat1, hits give low values 0.695 | locus YNL183C, strain NPR1, hits give low values 0.516 | locus YOR106W, strain vam3, hits give low values 0.496 | locus YOR231W, strain MKK1, hits give low values 0.324 | locus YOR270C, strain vph1, hits give low values 0.357 | locus YOR290C, strain snf2, hits give low values 0.722 | locus YPL051W, strain arl3, hits give low values 0.899 | locus YPL256C, strain CLN2, hits give low values 0.474
